Reference: the supplement of paper PMC8975748
Counter-ions that a name gives are not always drawn.

System: Saccharomyces cerevisiae BY4741 SeMeCo community
Experiment: z-score of subpopulation abundance vs DMSO median, subpopulation auxotrophic for HU; higher = larger share of this subpopulation than in DMSO controls
Conditions: 10 µM; 24 h; SM minimal medium; subpopulation (auxotrophy): HU
Protocol: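 Fluorescent four-plasmid SeMeCo (self-establishing metabolically cooperating S. cerevisiae BY4741 community; plasmids pH-mRuby2, pL-mWasabi, pU-eCFP, pM-TagRFP657) was grown 24 h in minimal SM medium with each Selleck FDA-approved drug at 10 µM in 384-well plates. Cells were fixed and imaged by high-content confocal microscopy. For each auxotrophic subpopulation (and the prototroph), a z-score gives the deviation from the DMSO vehicle-control population median.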

For `CN(C)[C@@H]1C(=O)C(C(N)=O)=C(O)[C@@]2(O)C(=O)C3=C(O)c4c(O)cccc4[C@@](C)(O)[C@H]3[C@H](O)[C@@H]12` [Oxytetracycline (Terramycin)], which “z-score of subpopulation abundance” value is on record?
The value was 0.99.

For `CC(C)=CCOc1c2occc2cc2ccc(=O)oc12` [Imperatorin], which “z-score of subpopulation abundance” value is on record?
The value was 0.85.

With `C[N+]12CCC(CC1)C(OC(=O)C(O)(c1ccccc1)c1ccccc1)C2` (stereo not given) [Clidinium Bromide] as the molecule, how does the “z-score of subpopulation abundance” value read?
Its value is -0.29.

For `C[N+](C)(C)CCCCCCCCCC[N+](C)(C)C` [Decamethonium Bromide], which “z-score of subpopulation abundance” value is on record?
The value was -0.06.

`CN(C)[C@@H]1C(=O)C(C(N)=O)=C(O)[C@@]2(O)C(=O)C3=C(O)c4c(O)cccc4[C@@](C)(O)[C@H]3C[C@@H]12` [Tetracycline HCl] was tested. Which “z-score of subpopulation abundance” value did it give?
The value was -0.3.

For `CN(C)C(=O)Oc1cccc([N+](C)(C)C)c1` [Neostigmine Bromide], which “z-score of subpopulation abundance” value is on record?
The value was -0.26.

How did the “z-score of subpopulation abundance” value turn out when `N#Cc1nn(-c2c(Cl)cc(C(F)(F)F)cc2Cl)c(N)c1[S+]([O-])C(F)(F)F` (stereo not given) [Fipronil] was run?
The value was -0.37.

`C=CN1CCCC1=O.II` [Povidone iodine] was tested. Which “z-score of subpopulation abundance” value did it give?
The value was 1.56.

`CN1C(=O)COc2c(C(=O)NC3CN4CCC3CC4)cc(Cl)cc21` (stereo not given) [Azasetron HCl] was tested. Which “z-score of subpopulation abundance” value did it give?
The value was -0.34.

With `O=C(O[C@H]1C[N+]2(CCCOc3ccccc3)CCC1CC2)C(O)(c1cccs1)c1cccs1` [Aclidinium Bromide] as the molecule, how does the “z-score of subpopulation abundance” value read?
Its value is 0.63.

With `NCCc1c[nH]c2ccc(O)cc12` [Serotonin HCl] as the molecule, how does the “z-score of subpopulation abundance” value read?
Its value is -0.18.

`NCC(O)c1ccc(O)cc1` (racemic) [(+,-)-Octopamine HCl] was tested. Which “z-score of subpopulation abundance” value did it give?
Its value is 0.29.

How did the “z-score of subpopulation abundance” value turn out when `CC1(C)SC2C(N)C(=O)N2C1C(=O)O` (stereo not given) [6-Aminopenicillanic acid] was run?
The value was 0.4.

For `C[CH2][Hg][S]c1ccccc1C(=O)[O-].[Na+]` [Thimerosal], which “z-score of subpopulation abundance” value is on record?
The value was 6.59.

`COc1ccc2[nH]cc(CCN)c2c1` [5-Methoxytryptamine] was tested. Which “z-score of subpopulation abundance” value did it give?
Its value is 0.53.

With `C=CCN1C[C@H](C(=O)N(CCCN(C)C)C(=O)NCC)C[C@@H]2c3cccc4[nH]cc(c34)C[C@H]21` [Cabergoline] as the molecule, how does the “z-score of subpopulation abundance” value read?
The value was 0.39.

For `C[C@H]1O[C@H](O[C@H]2[C@H](O)[C@@H](O)[C@@H](O)[C@H](O)[C@@H]2O)[C@@H](N)C[C@@H]1NC(=N)C(=O)O` [Kasugamycin hydrochloride], which “z-score of subpopulation abundance” value is on record?
The value was -0.33.

Which “z-score of subpopulation abundance” value does the source give for `O=c1cccc2n1C[C@@H]1CNC[C@H]2C1` [Cytisine] here?
The value was -0.56.

With `CN[C@@H]1[C@@H](O)[C@@H](O[C@@H]2[C@@H](O)[C@H](O[C@H]3O[C@H](CN)CC[C@H]3N)[C@@H](N)C[C@H]2N)OC[C@]1(C)O.CN[C@@H]1[C@@H](O)[C@@H](O[C@@H]2[C@@H](O)[C@H](O[C@H]3O[C@H]([C@@H](C)N)CC[C@H]3N)[C@@H](N)C[C@H]2N)OC[C@]1(C)O.CN[C@@H]1[C@@H](O)[C@@H](O[C@@H]2[C@@H](O)[C@H](O[C@H]3O[C@H]([C@@H](C)NC)CC[C@H]3N)[C@@H](N)C[C@H]2N)OC[C@]1(C)O` [Gentamicin Sulfate] as the molecule, how does the “z-score of subpopulation abundance” value read?
Its value is -0.53.

How did the “z-score of subpopulation abundance” value turn out when `CN1[C@@H]2CC[C@H]1C[C@@H](OC(=O)[C@H](CO)c1ccccc1)C2` [Hyoscyamine] was run?
The value was -0.35.

`CC[C@H]1CN2CC[C@]3(C(=O)Nc4ccccc43)[C@@H]2C[C@@H]1/C(=C\OC)C(=O)OC` [Rhynchophylline] was tested. Which “z-score of subpopulation abundance” value did it give?
Its value is 0.35.

For `CC(C)N(CCC(C(N)=O)(c1ccccc1)c1ccccn1)C(C)C` (stereo not given) [Disopyramide], which “z-score of subpopulation abundance” value is on record?
The value was -0.45.

`COc1ccc2c3c([nH]c2c1)C(C)=NCC3` [Harmaline] was tested. Which “z-score of subpopulation abundance” value did it give?
The value was -7.98.

For `CC[C@@H](C(N)=O)N1CCCC1=O` [Levetiracetam], which “z-score of subpopulation abundance” value is on record?
The value was -0.75.

With `CCOC(=O)Nc1ccc(NCc2ccc(F)cc2)cc1N` [Retigabine] as the molecule, how does the “z-score of subpopulation abundance” value read?
The value was -0.59.

Which “z-score of subpopulation abundance” value does the source give for `CN(C)[C@@H]1C(=O)C(C(N)=O)=C(O)[C@@]2(O)C(=O)C3=C(O)c4c(O)cccc4[C@@](C)(O)[C@H]3[C@H](O)[C@@H]12` [Oxytetracycline Dihydrate] here?
Its value is -0.06.

With `COc1cc2c(cc1OC)C1CC(=O)C(CC(C)C)CN1CC2` (stereo not given) [Tetrabenazine (Xenazine)] as the molecule, how does the “z-score of subpopulation abundance” value read?
Its value is -1.24.

For `COc1ccc(C(CN(C)C)C2(O)CCCCC2)cc1` (stereo not given) [Venlafaxine], which “z-score of subpopulation abundance” value is on record?
Its value is 0.4.

Which “z-score of subpopulation abundance” value does the source give for `C=C(C)[C@H]1Cc2c(ccc3c2O[C@@H]2COc4cc(OC)c(OC)cc4[C@@H]2C3=O)O1` [Rotenone (Barbasco)] here?
The value was 1.02.

`CN(C)[C@@H]1C(=O)C(C(N)=O)=C(O)[C@@]2(O)C(=O)C3=C(O)c4c(O)ccc(Cl)c4[C@@](C)(O)[C@H]3C[C@@H]12` [Chlortetracycline HCl] was tested. Which “z-score of subpopulation abundance” value did it give?
Its value is -0.42.

How did the “z-score of subpopulation abundance” value turn out when `CC[C@@]1(O)C(=O)OCc2c1cc1n(c2=O)Cc2cc3ccccc3nc2-1` [Camptothecin] was run?
The value was -0.74.

Which “z-score of subpopulation abundance” value does the source give for `COc1ccc2c(c1)[C@]13CCCC[C@@H]1[C@H](C2)N(C)CC3` [Dextromethorphan hydrobromide hydrate] here?
Its value is -0.61.

For `CC(=O)O[C@H]1C[C@@H]2CC[C@@H]3[C@H](CC[C@@]4(C)[C@H]3C[C@H]([N+]3(C)CCCCC3)[C@@H]4OC(C)=O)[C@@]2(C)C[C@@H]1[N+]1(C)CCCCC1` [Pancuronium dibromide], which “z-score of subpopulation abundance” value is on record?
Its value is -0.53.

How did the “z-score of subpopulation abundance” value turn out when `C=C[C@H]1CN2CC[C@H]1C[C@H]2[C@H](O)c1ccnc2ccccc12` [Cinchonidine] was run?
Its value is -0.45.

With `O=C(O[C@H]1C[C@H]2CC[C@@H](C1)[N+]21CCCC1)C(O)(c1ccccc1)c1ccccc1` [Trospium chloride] as the molecule, how does the “z-score of subpopulation abundance” value read?
The value was 0.09.

For `O=[N+]([O-])C(Br)(CO)CO` [Bronopol], which “z-score of subpopulation abundance” value is on record?
The value was 0.4.

With `C[N+]1(C)[C@@H]2C[C@@H](OC(=O)[C@H](CO)c3ccccc3)C[C@H]1[C@@H]1O[C@@H]12` [Methscopolamine] as the molecule, how does the “z-score of subpopulation abundance” value read?
Its value is 0.7.

`CC(NC(C)(C)C)C(=O)c1cccc(Cl)c1` (stereo not given) [Amfebutamone (Bupropion) HCl] was tested. Which “z-score of subpopulation abundance” value did it give?
Its value is -0.9.

Which “z-score of subpopulation abundance” value does the source give for `CN[C@@H]1[C@@H](O)[C@@H](O[C@@H]2[C@@H](O)[C@H](O[C@H]3O[C@H]([C@@H](C)O)[C@@H](O)[C@H](O)[C@H]3N)[C@@H](N)C[C@H]2N)OC[C@]1(C)O` [Geneticin (G418 Sulfate)] here?
Its value is -0.46.

Which “z-score of subpopulation abundance” value does the source give for `CN1[C@@H]2C[C@@H](OC(=O)[C@H](CO)c3ccccc3)C[C@H]1[C@@H]1O[C@@H]12` [Scopolamine HBr] here?
Its value is -1.37.
